Each structure is given as a SMILES string. Hit rate of the full screen: of about 39,000 compounds, about 3,300 (8.5%) were called active. The entries come from a sample that favours actives as a whole.

Among the data in the antibiotic and cytotoxicity screens of Wong et al. (2023) are cytotoxicity call values, retold here.

The test system of the experiment is HepG2. The experiment can be described thus: cytotoxicity call (relative viability < 0.9). The note with it: 10 µM.
In the case of `Cc1noc(C)c1S(=O)(=O)Nc1ccc2c(c1)C(=O)N([C@H](C)CO)C[C@@H](C)[C@@H](CN(C)C(=O)Nc1cccc3ccccc13)OCCCC[C@@H](C)O2`, the cytotoxicity call was “inactive”.

Regarding `Cc1ccc(S(=O)(=O)N(C)C[C@H]2OCCCC[C@H](C)Oc3ccc(NC(=O)CCC(F)(F)F)cc3C(=O)N([C@H](C)CO)C[C@@H]2C)cc1`, the cytotoxicity call is “inactive”.

Regarding `C[C@@H]1CCCCO[C@H](CN(C)C(=O)c2ccccc2)[C@@H](C)CN([C@H](C)CO)C(=O)c2cc(NC(=O)Nc3ccccc3)ccc2O1`, the cytotoxicity call was “inactive”.

As for `O=C(C[C@H]1CC[C@@H](NC(=O)CN2CCOCC2)[C@@H](CO)O1)NC1CCC1`, the cytotoxicity call is “inactive”.

For the compound `C[C@H](CO)N1C[C@H](C)[C@@H](CN(C)CC2CCCCC2)Oc2c(NC(=O)CCCCCC(=O)Nc3ccccc3N)cccc2C1=O`, the cytotoxicity call was “inactive”.

Turning to `CN1CCN(Cc2ccc(NC(=O)Nc3ccc(Oc4cc(NC(=O)C5CC5)ncn4)cc3)cc2C(F)(F)F)CC1`, the cytotoxicity call is “active”.

Take `C[C@@H]1CCCCO[C@H](CN(C)CC2CCCCC2)[C@H](C)CN([C@H](C)CO)C(=O)c2cc(NC(=O)Nc3ccccc3)ccc2O1`: the cytotoxicity call was “active”.

On to `C[C@@H]1CCCCO[C@@H](CN(C)C(=O)C2CCCCC2)[C@@H](C)CN([C@@H](C)CO)C(=O)c2cc(NC(=O)c3ccccc3)ccc2O1`, for which the cytotoxicity call is “inactive”.

In the case of `C=CCC[C@@H](Cc1ccc(F)cc1)C(=O)O[C@@H](CNC(=O)[C@@H](CC=C)CC(=O)N(CCO)Cc1ccccc1)c1ccccc1`, the cytotoxicity call was “active”.

Turning to `COc1ccc(NC(=O)Nc2ccc3c(c2)C(=O)N([C@H](C)CO)C[C@@H](C)[C@H](CN(C)CC2CCCCC2)OCCCC[C@@H](C)O3)cc1`, the cytotoxicity call was “active”.

Turning to `COc1ccc(NC(=O)N(C)C[C@@H]2OCCCC[C@H](C)Oc3ccc(NC(=O)Nc4ccc(C(F)(F)F)cc4)cc3C(=O)N([C@@H](C)CO)C[C@@H]2C)cc1`, the cytotoxicity call is “inactive”.

As for `C[C@@H]1CCCCO[C@H](CN(C)S(=O)(=O)c2cn(C)cn2)[C@@H](C)CN([C@H](C)CO)C(=O)c2cc(NC(=O)c3ccncc3)ccc2O1`, the cytotoxicity call is “inactive”.

Consider `CCNC(=O)C[C@H]1CC[C@H]2[C@@H](COC[C@@H](O)CN2C(=O)Nc2c(C)noc2C)O1`, for which the cytotoxicity call was “inactive”.

Take `Cc1ccc(S(=O)(=O)N(C)C[C@@H]2Oc3ccc(NC(=O)Cn4cnnn4)cc3CC(=O)N([C@@H](C)CO)C[C@@H]2C)cc1`: the cytotoxicity call is “inactive”.

Consider `O=C(C[C@@H]1CC[C@H]2[C@@H](COC[C@@H](O)CN2C(=O)Nc2ccc(Cl)c(Cl)c2)O1)NCc1ccc(Cl)c(Cl)c1`, for which the cytotoxicity call is “active”.

Consider `Cc1ccc(S(=O)(=O)N(C)C[C@@H]2Oc3cc(C#Cc4ccccc4)ccc3S(=O)(=O)N([C@H](C)CO)C[C@H]2C)cc1`, for which the cytotoxicity call is “inactive”.

Regarding `CN(C)C=C(C=[N+](C)C)c1[nH]ncc1N`, the cytotoxicity call was “inactive”.

Turning to `C[C@@H]1CCCCO[C@@H](CN(C)Cc2ccc3c(c2)OCO3)[C@H](C)CN([C@H](C)CO)C(=O)c2cc(NC(=O)Nc3ccccc3)ccc2O1`, the cytotoxicity call was “inactive”.

For `[N-]=[N+]=NCc1ccccc1C[C@@]1(C(=O)N2CCCCC2)N=C(c2ccc(OCCCO)cc2)O[C@@H]1c1ccccc1`, the cytotoxicity call was “inactive”.

As to `COc1ccc(CN(C)C[C@H]2Oc3ccc(NC(=O)Nc4ccc(C(F)(F)F)cc4)cc3CC(=O)N([C@H](C)CO)C[C@H]2C)cc1`, the cytotoxicity call was “active”.

For the compound `CN1CCN(C(=O)C[C@H]2CC[C@@H]3[C@@H](COc4ccc(NC(=O)C5CCCCC5)cc4C(=O)N3C)O2)CC1`, the cytotoxicity call is “inactive”.

Take `Cc1ccc(S(=O)(=O)Nc2cccc3c2O[C@@H](CN(C)S(=O)(=O)c2ccc(F)cc2)[C@H](C)CN([C@@H](C)CO)C3=O)cc1`: the cytotoxicity call is “inactive”.

For `CN(C)CC(=O)N[C@@H]1CC[C@@H](CCNS(=O)(=O)c2ccccc2)O[C@H]1CO`, the cytotoxicity call was “inactive”.

Take `O=C(C[C@H]1C[C@@H]2c3cc(NC(=O)Cc4ccncc4)ccc3O[C@@H]2[C@@H](CO)O1)NCc1ccc2c(c1)OCO2`: the cytotoxicity call is “inactive”.

As for `CCOC(=O)C(C#N)C1=NCCC1` (stereo unspecified), the cytotoxicity call is “inactive”.

`Cl.O=C1CN2Cc3c(ccc(Cl)c3Cl)N=C2N1`: the cytotoxicity call is “active”.

For `C[C@@H]1CN([C@@H](C)CO)C(=O)c2cc(NC(=O)CCCN(C)C)ccc2O[C@H]1CN(C)Cc1ccccc1`, the cytotoxicity call is “inactive”.

For the compound `C[C@@H]1CN([C@H](C)CO)C(=O)c2cc(NC(=O)Nc3ccc(C(F)(F)F)cc3)ccc2O[C@@H]1CN(C)Cc1ccc(C(=O)Nc2ccccc2N)cc1`, the cytotoxicity call was “active”.

Consider `C[C@@H]1CN([C@H](C)CO)C(=O)c2cc(NC(=O)CCN3CCOCC3)ccc2O[C@@H]1CN(C)C(=O)Nc1ccc(F)cc1`, for which the cytotoxicity call was “inactive”.

On to `O=C(C[C@@H]1CC[C@H]2[C@@H](COC[C@H](O)CN2Cc2cc(F)ccc2F)O1)N[C@H]1CCN(Cc2ccccc2)C1`, for which the cytotoxicity call is “inactive”.

As to `COC(=O)Nc1nc2cc(C(=O)c3cccs3)ccc2[nH]1`, the cytotoxicity call is “inactive”.

Turning to `C[C@@H]1CCCCO[C@@H](CN(C)S(=O)(=O)c2cn(C)cn2)[C@H](C)CN([C@@H](C)CO)C(=O)c2cc(NS(=O)(=O)c3cn(C)cn3)ccc2O1`, the cytotoxicity call is “inactive”.

Regarding `COCCNC(=O)c1ccc(N2C[C@H]3C[C@@H](C2)c2cccc(=O)n2C3)c(NC(=O)c2ccc(OC)cc2)c1`, the cytotoxicity call is “inactive”.

Regarding `C[C@@H]1CN([C@@H](C)CO)C(=O)c2cccc(NC(=O)C3CCCCC3)c2O[C@H]1CN(C)S(=O)(=O)c1cn(C)cn1`, the cytotoxicity call was “inactive”.

For `CC(=O)N[C@H]1[C@H](O[C@@H]2[C@@H](O)[C@H](C)O[C@@H](Oc3ccc4c(=O)c(-c5ccc(O)cc5)coc4c3)[C@@H]2O)O[C@H](CO)[C@@H](O[C@@H]2O[C@@H](C)[C@H](O)[C@@H](O)[C@H]2O)[C@@H]1O`, the cytotoxicity call was “inactive”.

`C[C@@H]1CN([C@@H](C)CO)C(=O)Cc2cc(NC(=O)CCN3CCOCC3)ccc2O[C@H]1CN(C)S(=O)(=O)c1cn(C)cn1`: the cytotoxicity call is “inactive”.

As to `CCOc1ccc(Nc2c3ccccc3nc3ccccc23)cc1`, the cytotoxicity call is “active”.

For `CCCC#Cc1cnc2c(c1)C(=O)N([C@H](C)CO)C[C@H](C)[C@@H](CN(C)S(=O)(=O)c1cn(C)cn1)O2`, the cytotoxicity call is “inactive”.

As for `C[C@H](CO)N1C[C@H](C)[C@H](CN(C)Cc2ccccc2)OCCCC[C@H](C)Oc2ccc(NS(=O)(=O)c3ccc(Cl)cc3)cc2C1=O`, the cytotoxicity call is “inactive”.

Turning to `COc1ccc(CN(C)C[C@@H]2OCCCC[C@H](C)Oc3ccc(NC(=O)Nc4ccc(C(F)(F)F)cc4)cc3C(=O)N([C@@H](C)CO)C[C@@H]2C)cc1`, the cytotoxicity call was “active”.

Take `COc1ccc(NC(=O)N(C)C[C@H]2OCCCC[C@H](C)Oc3ccc(NC(=O)CCC(F)(F)F)cc3C(=O)N([C@H](C)CO)C[C@@H]2C)cc1`: the cytotoxicity call was “inactive”.

Consider `O=C1O[C@@H](c2ccccc2)[C@@H](c2ccccc2)N2[C@@H](c3ccc(OCCO)cc3)[C@]3(C(=O)Nc4ccc(C#CC5(O)CCCCCC5)cc43)[C@@H](C(=O)NC[C@H](O)c3ccccc3)[C@H]12`, for which the cytotoxicity call is “inactive”.

As to `Cc1ccc(S(=O)(=O)Nc2ccc3c(c2)C(=O)N([C@@H](C)CO)C[C@@H](C)[C@@H](CN(C)S(=O)(=O)c2ccc(Cl)cc2)OCCCC[C@H](C)O3)cc1`, the cytotoxicity call was “inactive”.

In the case of `C[C@H]1CN([C@@H](C)CO)C(=O)Cc2cc(NC(=O)C3CCCCC3)ccc2O[C@@H]1CN(C)Cc1ccc(-c2ccccc2)cc1`, the cytotoxicity call was “inactive”.

`O=C(C[C@@H]1CC[C@@H]2[C@H](COC[C@H](O)CN2Cc2cc(F)ccc2F)O1)N[C@@H]1CCN(Cc2ccccc2)C1`: the cytotoxicity call is “inactive”.

With `O=C(c1cccc2ccccc12)N(C1CCCC1)C1CCCC1`, the cytotoxicity call was “inactive”.

On to `COc1ccc(S(=O)(=O)N[C@H]2CC[C@@H](CC(=O)N3CCC(Cc4ccccc4)CC3)O[C@@H]2CO)cc1`, for which the cytotoxicity call was “inactive”.

For the compound `CCNC(=O)c1cc2c(c(-c3cccc(-c4cc5ccccc5o4)c3)n1)[C@@H](CCO)N(C(=O)NC(C)C)C2`, the cytotoxicity call is “inactive”.

Take `C=CC(C)(O)CCC=C(C)C` (stereo unspecified): the cytotoxicity call was “inactive”.

As to `C[C@H]1CCCCO[C@H](CN(C)C)[C@@H](C)CN([C@@H](C)CO)C(=O)c2cc(NC(=O)Nc3cccc4ccccc34)ccc2O1`, the cytotoxicity call is “inactive”.

Turning to `Cc1ccc(S(=O)(=O)N[C@H]2CC[C@@H](CC(=O)NCc3ccc(Cl)c(Cl)c3)O[C@H]2CO)cc1`, the cytotoxicity call was “inactive”.

In the case of `CC(C)(C)c1ccc(-c2nc3ccccc3s2)cc1`, the cytotoxicity call is “inactive”.

Take `CO[C@H]1C[C@H](O[C@@H]2/C(C)=C/C[C@@H]3C[C@@H](C[C@]4(CC[C@H](C)[C@@H](C5CCCCC5)O4)O3)OC(=O)[C@@H]3C=C(C)/C(=N/O)[C@H]4OC/C(=C\C=C\[C@@H]2C)[C@]43O)O[C@@H](C)[C@@H]1O`: the cytotoxicity call was “active”.

In the case of `COc1ccc(NC(=O)N(C)C[C@@H]2OCCCC[C@@H](C)Oc3ccc(NC(=O)Nc4cccc5ccccc45)cc3C(=O)N([C@H](C)CO)C[C@@H]2C)cc1`, the cytotoxicity call is “inactive”.

As for `C[C@@H]1CN([C@@H](C)CO)C(=O)c2cc(NC(=O)Cn3cnnn3)ccc2O[C@H]1CN(C)Cc1ccc(-c2ccccc2)cc1`, the cytotoxicity call was “inactive”.

Regarding `C[C@@H]1CCCCO[C@H](CN(C)Cc2ccc(C(F)(F)F)cc2)[C@H](C)CN([C@H](C)CO)C(=O)c2cc(NS(=O)(=O)c3ccccc3)ccc2O1`, the cytotoxicity call was “inactive”.

On to `C[C@@H]1CN([C@H](C)CO)C(=O)c2cc(NC(=O)NC3CCCCC3)ccc2O[C@@H](C)CCCCO[C@@H]1CN(C)C(=O)NC1CCCCC1`, for which the cytotoxicity call is “inactive”.

For the compound `COc1ccc(NC(=O)O[C@H]2[C@H](OC(=O)Nc3ccccc3-c3ccccc3)[C@H](OC(=O)Nc3ccccc3-c3ccccc3)[C@@H](OC)O[C@@H]2CO)cc1`, the cytotoxicity call is “inactive”.

On to `C[C@H]1CN([C@@H](C)CO)C(=O)c2cc(NC(=O)Cn3cnnn3)ccc2O[C@H]1CN(C)S(=O)(=O)c1ccc(F)cc1`, for which the cytotoxicity call is “inactive”.

For the compound `CSCc1nc(=O)cc(C(=O)O)[nH]1`, the cytotoxicity call was “inactive”.

Regarding `N#C[C@@H]1C(=O)NC(=O)[C@@H](C#N)C12CCCC2`, the cytotoxicity call was “inactive”.
